HIV Env fusion: blocks HIV Env-driven cell-cell fusion. 360,000 compounds, 1.1% hits. inhibition, % at 12.3 µM. HeLa-JRFL Env/CEM21 cell fusion, luciferase;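 active = mean replicate inhibition score of at least 50 and every replicate individually at or above 50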;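 also: 0% = plate neutral controls and 100% = maraviroc near 300 nM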
PAX8 reporter: inhibitors of PAX8 transcriptional activity in RMG-I cells. RMG-I TPO-luciferase reporter, SteadyGlo, 24 h. inhibition, % at 12.6 µM. 360,000 compounds, 1.2% hits. AID 652154;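 active = mean replicate inhibition at least 60% with every replicate also reaching 60%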;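 also: luciferase light reporting Pax8 driven TPO promoter activity; plate controls were median of neutral control wells for no effect and mitoxantrone controls for full effect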
Shn3 3UTR inh: inhibitors of Schnurri-3 3'UTR reporter in osteoblasts | Clone20 osteoblast Shn3 3'UTR firefly luciferase, 24 h | AID 588674 | inhibition, % at 12.5 µM | 360,000 compounds, 0.52% hits;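 active = mean inhibition of at least 75% with every replicate also reaching 75%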;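 also: 0% = median of neutral control wells and 100% = pilot-screen positive control compound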
NSD2 HMT inh: blocks human histone methyltransferase NSD2; O96028; NSD2 peptide methylation, AlphaScreen, 120 min; inhibition, % at 12.5 µM; 310,000 compounds, 0.54% hits; AID 743445; in the data active = inhibition above about 50%
LMP1 NFkB inh: Epstein-Barr LMP1 NF-kappaB reporter inhibition; AID 504558; 350,000 compounds, 0.69% hits; LMP1-induced NF-kappaB luciferase reporter cells, luminescence; inhibition, % at 12.5 µM; in the data active = inhibition above about 41%;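 also: 0% = neutral control wells and 100% = reference inhibitor control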
N-glyco inh: N-linked glycosylation inhibition; D54 ERlucT glycosylation luciferase reporter, 24 h; percent of 100 nM tunicamycin response; reporter increase, % at 12.5 µM; 360,000 compounds, 0.23% hits;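 active = mean luciferase reporter signal, scaled so untreated is 0 and the glycosylation-blocking control 100, at or above a set limit in every replicate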;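 also: luciferase carries N-glycosylation sites so blocking glycosylation raises the light; 0% = median of neutral control wells and 100% = median of 100 nM tunicamycin wells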
Active calls of the source: *; · = not tested or not shown; [ ] = remark or other dose. Only some compounds are listed: those with a hit (about 2.8% of all), similar ones and a draw of the others.

SMILES	HIV Env fusion	PAX8 reporter	Shn3 3UTR inh	NSD2 HMT inh	LMP1 NFkB inh	N-glyco inh
O=C(Nc1ccc(F)cc1)N1C[C@@H]2[C@H](c3ccccc31)[C@@H](CO)N2C(=O)Cc1cccnc1	·	-12	·	·	·	·
N#C[C@@H]1[C@@H](c2ccc(-c3ccc(F)cc3)cc2)[C@@H](CO)N1S(=O)(=O)Cc1ccccc1	0[16.7 µM]	69*	·	·	·	·
O=C(/C=C/c1ccc(O)c(O)c1)c1ccccc1O	-132	-139	-38	62*	2	6
CCNC(=O)[C@@H]1[C@@H](CO)[C@@H]2Cn3c(ccc(C4=CCCCC4)c3=O)[C@@H]2N1C(=O)CC1CC1	·	-13	·	·	·	·
O=C([C@H]1[C@H](CO)[C@H]2Cn3c(cccc3=O)[C@@H]1N2S(=O)(=O)c1ccccc1F)N1CCOCC1	10[16.7 µM]	-7	·	·	·	·
CCOC(=O)c1c(NC(=O)CSc2nnc(CNc3ccc(Cl)cc3)o2)sc(C)c1C	65*	·	7	-2	-15	-1
COc1cccc(S(=O)(=O)N[C@@H]2CC[C@H](CC(=O)NCc3ccncc3)O[C@@H]2CO)c1	56*[16.7 µM]	-12	·	·	·	·
COCCNC(=O)C[C@@H]1C[C@H]2c3cc(NC(=O)Nc4ccc(C(F)(F)F)cc4)ccc3O[C@H]2[C@@H](CO)O1	1[16.7 µM]	-14	·	·	·	·
O=C(CN(Cc1ccccc1F)S(=O)(=O)c1ccc(Cl)cc1)NCCC1=CCCCC1	69*	33	17	2	-5	-5
O=C(O)c1ccc(N/N=C/c2ccc3c(c2)OCO3)cc1	70*	88*	60	1	65*	-20
COc1ccc(CN(C)C[C@H]2Oc3c(NS(=O)(=O)c4ccc(Cl)cc4)cccc3C(=O)N([C@@H](C)CO)C[C@H]2C)cc1	·	2	·	·	·	·
C[C@H]1CCCCO[C@H](CN(C)Cc2ccc(C(F)(F)F)cc2)[C@@H](C)CN([C@@H](C)CO)C(=O)c2cc(NC(=O)Nc3ccccc3)ccc2O1	38[16.7 µM]	60	·	·	·	·
Cn1nnnc1Sc1ncnc2scc(-c3ccsc3)c12	-104	98*	-20	·	43*	-11
Cc1ccccc1/C=N/Nc1nc2ccccc2[nH]1	-20	-129	-60	0	-16	-3
C[C@@H]1CN([C@@H](C)CO)C(=O)c2cc(NS(=O)(=O)c3cn(C)cn3)ccc2O[C@@H](C)CCCCO[C@@H]1CN(C)S(=O)(=O)c1cn(C)cn1	2[16.7 µM]	-14	·	·	·	·
O=C(CSc1nc2ccccc2c(=O)n1Cc1ccco1)c1ccc(F)cc1	58*	·	46	-1	3	-3
CCOC(=O)N1CCN(C(=O)COc2cccc3c2CCN(CC)C3=O)CC1	16	9	-3	-3	-5	3
Cn1c(N)c(C(=O)Nc2cccc(Cl)c2)c(=O)n(C)c1=O	6	-33	-18	-2	-3	4
C[C@@H]1CN([C@H](C)CO)S(=O)(=O)c2ccc(-c3cccc(F)c3)cc2O[C@H]1CN(C)CC1CC1	20[16.7 µM]	·	·	·	·	·
Cc1ccccc1N(C(=O)c1snc(C(N)=O)c1N)C(C(=O)NCc1ccccc1)c1ccc(O)cc1 (stereo not drawn)	13	37	25	·	-2	-4
O=C(NC1CCCCC1)C(c1cccs1)N(C(=O)Cc1c[nH]c2ccccc12)c1ccc(F)cc1 (stereo not drawn)	87*	97*	7	1	-12	1
C[C@H](CO)N1C[C@H](C)[C@@H](CN(C)C(=O)Nc2ccc(C(F)(F)F)cc2)Oc2ncc(C#C[C@@H](C)O)cc2C1=O	-7[16.7 µM]	14	·	·	·	·
O=[N+]([O-])c1ccc(Nc2nc(N/N=C/c3cccc(F)c3)nc(N3CCCC3)n2)cc1	7	-18	49	-3	-20	-8
Fc1ccc(CN2CCN(c3ncnc4scc(-c5ccc(F)cc5)c34)CC2)cc1	15	13	76	5	5	-7
CCN(CC)C(=O)C1(P(=O)(c2ccccc2)c2ccccc2)CCC1	21	16	-14	0	·	0
SMILES	HIV Env fusion	PAX8 reporter	Shn3 3UTR inh	NSD2 HMT inh	LMP1 NFkB inh	N-glyco inh
O=C(Nc1ccncc1)Nc1cccc(Cl)c1	·	-18	19	-1	-6	-1
Cc1ccc(N(NC(=O)C(O)(c2ccccc2)c2ccccc2)C(=O)CCl)cc1	70*	107*	3	0	-4	4
C=CCC[C@@H](Cc1ccc(F)cc1)C(=O)OC[C@H](Cc1c[nH]c2ccccc12)NC(=O)[C@@H](CC=C)CC(=O)N[C@@H](CO)Cc1ccccc1	31	56	55	·	4	-4
Cc1ccccc1-c1ccc(C2[C@@H]3CN(C(=O)NC4CCCCC4)C[C@H]2N3)cc1 (stereo partly drawn)	·	37	·	·	·	·
Cn1nnnc1Sc1ncnc2scc(-c3cccc(C(F)(F)F)c3)c12	-23	101*	23	·	21	-7
Cn1nnnc1Sc1ncnc2scc(-c3cccc(F)c3)c12	-27	105*	68	·	24	-15
COc1cccc(C(=O)N2CCN(c3nc4cc(C)cc(C)c4cc3C#N)CC2)c1	-24	-10	3	·	57*	2
C[C@H]1CN([C@@H](C)CO)C(=O)c2cccc(NC(=O)NC3CCCCC3)c2O[C@H]1CN(C)S(=O)(=O)c1ccc(Cl)cc1	·	72*	·	·	·	·
CCOC(=O)Cc1csc(/N=C/c2c(O)n(-c3ccc(C)c(C)c3)c(=O)c3ccccc23)n1	38	4	71	1	1	71*
CSC1=C(C#N)C(c2ccccc2Cl)C2=C(N1)c1ccccc1C2=O (stereo not drawn)	37	·	16	6	4	-4
COc1ccc(NC(C)=O)cc1NC(=O)C1CCCN1C(=O)c1cccs1 (stereo not drawn)	64*	-9	-1	-2	-1	1
Cc1cccc(-c2noc(CCCC(=O)Nc3cccnc3)n2)c1	13	·	10	0	8	-1
COCCNC(=O)/C(C#N)=C/C=C/c1ccccc1[N+](=O)[O-]	-30	80*	52	6	-94	13
Nc1c(C(=O)NCc2ccccc2)c2nc3ccccc3nc2n1CCCN1CCOCC1	-13	31	7	-27	-61	0
CC(C)NC(=O)Nc1ccc2c(c1)C(=O)N([C@@H](C)CO)C[C@@H](C)[C@@H](CN(C)Cc1ccc(Cl)c(Cl)c1)OCCCC[C@@H](C)O2	25[16.7 µM]	22	·	·	·	·
COc1ccccc1-c1ccc2c(c1)[C@@H]1[C@@H](CCN1C(=O)C1CCCCC1)[C@@H](CO)N2	·	105*	·	·	·	·
COc1ccccc1NC(=O)Cn1nnc(C(=O)NCc2cccs2)c1N	-408	33	20	·	7	28*
COc1ccc([Si](C)(C)[C@@H]2[C@@H](CCO)O[C@]3(C(=O)N(C)c4ccccc43)[C@H]2C)cc1	29[16.7 µM]	81*	·	·	·	·
C=CCNc1nc2c(c(=O)n(C)c(=O)n2C)n1CCCCCC	92*	·	88*	2	1	-5
CCN(CC(=O)Nc1c(F)cccc1F)C(=O)c1ccc(=O)n(Cc2ccccc2)n1	-5	2	6	-1	10	2
CO[C@@H]1CN(C)C(=O)c2ccc(NS(=O)(=O)c3ccc(-c4ccccc4)cc3)cc2OC[C@@H](C)NC[C@@H]1C	·	-8	·	·	·	·
O=C(Nc1cccc(-n2cnnn2)c1)c1cc(Cl)ccc1Cl	4	26	-8	1	-3	34*
